# Measured values published in the supplement of paper PMC4022240.
# ± gives the standard deviation.
# Experiments:
# Assay in all cases: peptide microarray binding signal (635 nm), min-max normalized on array (fraction of array maximum); higher = stronger binding
# Conditions in all cases: peptide region: H3 1-13
# [1] = biological target: T1, HaloTag-ATRX ADD domain (163-292)
# T1 chain: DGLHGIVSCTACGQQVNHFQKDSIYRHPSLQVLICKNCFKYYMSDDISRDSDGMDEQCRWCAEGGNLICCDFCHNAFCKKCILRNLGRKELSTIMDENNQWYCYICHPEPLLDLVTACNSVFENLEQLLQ
# Protocol: (§1)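 Histone 13-mer peptides were synthesized as cellulose conjugates with a C-terminal 20-atom PEG linker and printed in triplicate on nitrocellulose. The sequence given is the unmodified backbone; PTMs (Kme1/2/3, Kac, Sph/Tph, Rme/Rme2a/Rme2s, Rcit) are listed in the label and the 'peptide modifications' condition. Slides were probed at 4 °C for 1 h with biotin-labelled (HQ)5-HaloTag reader fusions (ATRX-ADD, ING2-PHD) then streptavidin-Alexa647, or with rabbit histone antibodies then anti-rabbit Alexa647. The mean 635 nm signal of the triplicate spots was scaled 0-1 between the lowest and highest values on each array.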
# [2] = biological target: HaloTag-ING2 PHD (mouse Ing2 200-280)
# Protocol: as §1
# [3] = biological target: anti-H3K4me3 antibody ab8580
# Protocol: as §1
# [4] = biological target: anti-H3K9me3 antibody ab8898
# Protocol: as §1
# [5] = peptide modifications: H3K9me3, binder concentration: 1:2,000 dilution
# [6] = peptide modifications: H3K9me3, binder concentration: 1:10,000 dilution
# [7] = peptide modifications: H3K9me2 H3S10ph, binder concentration: 1:2,000 dilution
# [8] = peptide modifications: H3K9me2 H3S10ph, binder concentration: 1:10,000 dilution
# [9] = peptide modifications: H3K9me1 H3S10ph, binder concentration: 1:2,000 dilution
# [10] = peptide modifications: H3K9me1 H3S10ph, binder concentration: 1:10,000 dilution
# [11] = peptide modifications: H3K9me2, binder concentration: 1:2,000 dilution
# [12] = peptide modifications: H3K9me2, binder concentration: 1:10,000 dilution
# [13] = peptide modifications: H3R2cit H3K4me2, binder concentration: 1:2,000 dilution
# [14] = peptide modifications: H3R2cit H3K4me2, binder concentration: 1:10,000 dilution
# [15] = peptide modifications: H3R2cit H3K9me2, binder concentration: 1:2,000 dilution
# [16] = peptide modifications: H3R2cit H3K9me2, binder concentration: 1:10,000 dilution
# [17] = peptide modifications: H3K9ac H3S10ph, binder concentration: 1:2,000 dilution
# [18] = peptide modifications: H3K9me3 H3S10ph, binder concentration: 1:2,000 dilution
# [19] = peptide modifications: H3K9me3 H3S10ph, binder concentration: 1:10,000 dilution
# [20] = peptide modifications: H3K9me1, binder concentration: 1:2,000 dilution
# [21] = peptide modifications: H3K9me1, binder concentration: 1:10,000 dilution
# [22] = peptide modifications: H3R2cit H3K4me3, binder concentration: 1:2,000 dilution
# [23] = peptide modifications: H3R2cit H3K4me3, binder concentration: 1:10,000 dilution
binder,measurement,setting,value
ARTKQTARKSTGG [H3 1-13 A R T K Q T A R Kme3 S T G G],peptide microarray binding signal,"[1]; peptide modifications: H3K9me3, binder concentration: 50 nM",0.422 ± 0.025
same,peptide microarray binding signal,"[1]; peptide modifications: H3K9me3, binder concentration: 500 nM",0.417 ± 0.049
same,peptide microarray binding signal,"[2]; peptide modifications: H3K9me3, binder concentration: 10 nM",0.0205 ± 0.0055
same,peptide microarray binding signal,"[2]; peptide modifications: H3K9me3, binder concentration: 100 nM",0.0183 ± 0.0029
same,peptide microarray binding signal,[3]; [5],0.0544 ± 0.038
same,peptide microarray binding signal,[3]; [6],0.0262 ± 0.0086
same,peptide microarray binding signal,[4]; [5],0.228 ± 0.047
same,peptide microarray binding signal,[4]; [6],0.169 ± 0.11
ARTKQTARKSTGG [H3 1-13 A R T K Q T A R Kme2 Sph T G G],peptide microarray binding signal,"[1]; peptide modifications: H3K9me2 H3S10ph, binder concentration: 50 nM",0.0356 ± 0.0038
same,peptide microarray binding signal,"[1]; peptide modifications: H3K9me2 H3S10ph, binder concentration: 500 nM",0.0593 ± 0.0025
same,peptide microarray binding signal,"[2]; peptide modifications: H3K9me2 H3S10ph, binder concentration: 10 nM",0.00615 ± 8.7e-05
same,peptide microarray binding signal,"[2]; peptide modifications: H3K9me2 H3S10ph, binder concentration: 100 nM",0.0145 ± 0.0016
same,peptide microarray binding signal,[3]; [7],0.00119 ± 1.7e-05
same,peptide microarray binding signal,[3]; [8],0.000456 ± 3.6e-05
same,peptide microarray binding signal,[4]; [7],0.0144 ± 0.0017
same,peptide microarray binding signal,[4]; [8],0.00375 ± 0.00021
ARTKQTARKSTGG [H3 1-13 A R T K Q T A R Kme Sph T G G],peptide microarray binding signal,"[1]; peptide modifications: H3K9me1 H3S10ph, binder concentration: 50 nM",0.01 ± 0.00047
same,peptide microarray binding signal,"[1]; peptide modifications: H3K9me1 H3S10ph, binder concentration: 500 nM",0.0275 ± 0.00045
same,peptide microarray binding signal,"[2]; peptide modifications: H3K9me1 H3S10ph, binder concentration: 10 nM",0.00961 ± 0.00044
same,peptide microarray binding signal,"[2]; peptide modifications: H3K9me1 H3S10ph, binder concentration: 100 nM",0.02 ± 0.0008
same,peptide microarray binding signal,[3]; [9],0.000831 ± 3.9e-05
same,peptide microarray binding signal,[3]; [10],0.000171 ± 5.1e-06
same,peptide microarray binding signal,[4]; [9],0.00233 ± 0.00015
same,peptide microarray binding signal,[4]; [10],0.00138 ± 2.7e-05
ARTKQTARKSTGG [H3 1-13 A R T K Q T A R Kme2 S T G G],peptide microarray binding signal,"[1]; peptide modifications: H3K9me2, binder concentration: 50 nM",0.0139 ± 0.0015
same,peptide microarray binding signal,"[1]; peptide modifications: H3K9me2, binder concentration: 500 nM",0.0282 ± 0.0022
same,peptide microarray binding signal,"[2]; peptide modifications: H3K9me2, binder concentration: 10 nM",0.00668 ± 0.00014
same,peptide microarray binding signal,"[2]; peptide modifications: H3K9me2, binder concentration: 100 nM",0.00935 ± 0.00046
same,peptide microarray binding signal,[3]; [11],0.00104 ± 0.0001
same,peptide microarray binding signal,[3]; [12],0.000571 ± 1.1e-05
same,peptide microarray binding signal,[4]; [11],0.00128 ± 6.2e-05
same,peptide microarray binding signal,[4]; [12],0.000923 ± 9.6e-06
ARTKQTARKSTGG [H3 1-13 A Rcit T Kme2 Q T A R K S T G G],peptide microarray binding signal,"[1]; peptide modifications: H3R2cit H3K4me2, binder concentration: 50 nM",0.00959 ± 0.00044
same,peptide microarray binding signal,"[1]; peptide modifications: H3R2cit H3K4me2, binder concentration: 500 nM",0.0222 ± 0.0016
same,peptide microarray binding signal,"[2]; peptide modifications: H3R2cit H3K4me2, binder concentration: 10 nM",0.0839 ± 0.0012
same,peptide microarray binding signal,"[2]; peptide modifications: H3R2cit H3K4me2, binder concentration: 100 nM",0.149 ± 0.043
same,peptide microarray binding signal,[3]; [13],0.126 ± 0.023
same,peptide microarray binding signal,[3]; [14],0.128 ± 0.017
same,peptide microarray binding signal,[4]; [13],0.00533 ± 0.00032
same,peptide microarray binding signal,[4]; [14],0.00352 ± 0.00019
ARTKQTARKSTGG [H3 1-13 A Rcit T K Q T A R Kme2 S T G G],peptide microarray binding signal,"[1]; peptide modifications: H3R2cit H3K9me2, binder concentration: 50 nM",0.0526 ± 0.0021
same,peptide microarray binding signal,"[1]; peptide modifications: H3R2cit H3K9me2, binder concentration: 500 nM",0.112 ± 0.0057
same,peptide microarray binding signal,"[2]; peptide modifications: H3R2cit H3K9me2, binder concentration: 10 nM",0.0306 ± 0.0059
same,peptide microarray binding signal,"[2]; peptide modifications: H3R2cit H3K9me2, binder concentration: 100 nM",0.056 ± 0.011
same,peptide microarray binding signal,[3]; [15],0.0151 ± 0.001
same,peptide microarray binding signal,[3]; [16],0.013 ± 0.0011
same,peptide microarray binding signal,[4]; [15],0.0265 ± 0.0012
same,peptide microarray binding signal,[4]; [16],0.00986 ± 0.00045
ARTKQTARKSTGG [H3 1-13 A R T K Q T A R Kac Sph T G G],peptide microarray binding signal,"[1]; peptide modifications: H3K9ac H3S10ph, binder concentration: 500 nM",0.0136 ± 0.00075
same,peptide microarray binding signal,"[2]; peptide modifications: H3K9ac H3S10ph, binder concentration: 100 nM",0.0173 ± 0.0011
same,peptide microarray binding signal,[3]; [17],0.000925 ± 2.1e-05
same,peptide microarray binding signal,[4]; [17],0.00113 ± 0.00013
ARTKQTARKSTGG [H3 1-13 A R T K Q T A R Kme3 Sph T G G],peptide microarray binding signal,"[1]; peptide modifications: H3K9me3 H3S10ph, binder concentration: 50 nM",0.188 ± 0.014
same,peptide microarray binding signal,"[1]; peptide modifications: H3K9me3 H3S10ph, binder concentration: 500 nM",0.207 ± 0.011
same,peptide microarray binding signal,"[2]; peptide modifications: H3K9me3 H3S10ph, binder concentration: 10 nM",0.00597 ± 0.00034
same,peptide microarray binding signal,"[2]; peptide modifications: H3K9me3 H3S10ph, binder concentration: 100 nM",0.0173 ± 0.0046
same,peptide microarray binding signal,[3]; [18],0.00283 ± 0.001
same,peptide microarray binding signal,[3]; [19],0.000913 ± 0.00014
same,peptide microarray binding signal,[4]; [18],0.085 ± 0.021
same,peptide microarray binding signal,[4]; [19],0.049 ± 0.01
ARTKQTARKSTGG [H3 1-13 A R T K Q T A R Kme S T G G],peptide microarray binding signal,"[1]; peptide modifications: H3K9me1, binder concentration: 50 nM",0.0276 ± 0.00028
same,peptide microarray binding signal,"[1]; peptide modifications: H3K9me1, binder concentration: 500 nM",0.0642 ± 0.0027
same,peptide microarray binding signal,"[2]; peptide modifications: H3K9me1, binder concentration: 10 nM",0.0068 ± 0.00044
same,peptide microarray binding signal,"[2]; peptide modifications: H3K9me1, binder concentration: 100 nM",0.0424 ± 0.0055
same,peptide microarray binding signal,[3]; [20],0.00068 ± 2.9e-05
same,peptide microarray binding signal,[3]; [21],0.000628 ± 6.7e-06
same,peptide microarray binding signal,[4]; [20],0.00122 ± 7.3e-05
same,peptide microarray binding signal,[4]; [21],0.00098 ± 4.6e-05
ARTKQTARKSTGG [H3 1-13 A Rcit T Kme3 Q T A R K S T G G],peptide microarray binding signal,"[1]; peptide modifications: H3R2cit H3K4me3, binder concentration: 50 nM",0.0156 ± 0.00085
same,peptide microarray binding signal,"[1]; peptide modifications: H3R2cit H3K4me3, binder concentration: 500 nM",0.0357 ± 0.0095
same,peptide microarray binding signal,"[2]; peptide modifications: H3R2cit H3K4me3, binder concentration: 10 nM",0.131 ± 0.042
same,peptide microarray binding signal,"[2]; peptide modifications: H3R2cit H3K4me3, binder concentration: 100 nM",0.19 ± 0.089
same,peptide microarray binding signal,[3]; [22],0.476 ± 0.19
same,peptide microarray binding signal,[3]; [23],0.28 ± 0.066
same,peptide microarray binding signal,[4]; [22],0.0852 ± 0.028
same,peptide microarray binding signal,[4]; [23],0.0601 ± 0.039
